Experimental data taken from PubChem BioAssay (Tox21).
Values joined by “and” are separate entries in the source; they are usually repeats but may differ in a detail not shown here. Identical values can stand only once. Results filed as inconclusive are left out. Some compounds were tested as several samples or in several runs, with calls that do not always agree. Active and inactive are the calls of the source. Unless noted, the call rests on the fitted dose curve; in most records, active means well fitted curve in the direction sought with a large enough effect in the repeat runs; inconclusive means weak or mixed curves; inactive means no such curve, though single readings can be large; an effect the other way counts as inactive or inconclusive.

What was measured:
[1] = A CellTox Green Cytotoxicity Assay to monitor cytotoxicity in HEK293 cells - 32 hour (AID 1224881); further: nearly all actives have a fitted effect of over 40% in size; further: potency means the concentration at half of the fitted maximal effect
Summary of the method: (§1)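 Fluorescence from a DNA-binding dye excluded by viable cells was measured repeatedly in the same HEK293 wells (600 cells/well) during continuous compound exposure at 37 C. Each assay gives one read point: 0, 8, 16, 24, 32 or 40 h.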

[2] = A CellTox Green Cytotoxicity Assay to monitor cytotoxicity in HepG2 cells - 0 hour (AID 1224882); further: nearly all actives have a fitted effect of over 35% in size; further: potency means the concentration at half of the fitted maximal effect
Summary of the method: (§2)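 Real-time cytotoxicity: fluorescence of a cell-impermeant cyanine dye binding DNA of dead HepG2 cells, measured repeatedly (0–40 h) during compound exposure at 37 C. Cells seeded 600/well with reagent, dosed after 5 h.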

[3] = A CellTox Green Cytotoxicity Assay to monitor cytotoxicity in HepG2 cells - 32 hour (AID 1224883); further: nearly all actives have a fitted effect of over 50% in size; further: potency means the concentration at half of the fitted maximal effect
Summary of the method: as §2

[4] = A CellTox Green Cytotoxicity Assay to monitor cytotoxicity in HEK293 cells - 8 hour (AID 1224884); further: nearly all actives have a fitted effect of over 35% in size; further: potency means the concentration at half of the fitted maximal effect
Summary of the method: as §1

[5] = qHTS RealTime-Glo MT Cell Viability Assay in HepG2 cells - 16 hour (AID 1224885); further: nearly all actives have a fitted effect of over 50% in size
Summary of the method: (§3)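 Viability was tracked continuously by NanoLuc luminescence from prosubstrate reduced by living HepG2 cells, at successive time points over 40 h of compound exposure. Cells with reagent were preincubated 5 h at 37 °C before compound addition.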

[6] = qHTS RealTime-Glo MT Cell Viability Assay in HEK293 cells - 24 hour (AID 1224886); further: top concentration of the series differs between compounds; nearly all actives have a fitted effect of over 50% in size
Summary of the method: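 Viability tracked continuously by luminescence as live cells reduce a prosubstrate for NanoLuc; HEK293 cells preincubated 5 h, compound-treated at 37 C, and read at 0, 8, 16, 24, 32 and 40 h.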

[7] = qHTS RealTime-Glo MT Cell Viability Assay in HEK293 cells - 8 hour (AID 1224887); further: top concentration of the series differs between compounds; nearly all actives have a fitted effect of over 50% in size
Summary of the method: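 Luminescence, which tracks viable cell number through reduction of the prosubstrate to a NanoLuc substrate, was read over continuous 37 C culture. Cells (600/well) were premixed with reagent and rested 5 h before 23 nL of compound in DMSO was pinned.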

[8] = A CellTox Green Cytotoxicity Assay to monitor cytotoxicity in HEK293 cells - 16 hour (AID 1224888); further: nearly all actives have a fitted effect of over 35% in size
Summary of the method: as §1

[9] = qHTS RealTime-Glo MT Cell Viability Assay in HepG2 cells - 0 hour (AID 1224889); further: nearly all actives have a fitted effect of over 50% in size
Summary of the method: as §3

[10] = A CellTox Green Cytotoxicity Assay to monitor cytotoxicity in HepG2 cells - 8 hour (AID 1224890); further: nearly all actives have a fitted effect of over 45% in size; further: potency means the concentration at half of the fitted maximal effect
Summary of the method: as §2

[11] = qHTS assay to identify small molecule antagonists of the estrogen receptor alpha (ER-alpha) signaling pathway using the BG1 cell line in the presence of 0.1 nM 17-beta-estradiol - cell viability counter screen (AID 1259241); further: nearly all actives have a fitted effect of over 40% in size
Summary of the method: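 Cytotoxicity counter-screen: live-cell protease activity measured by fluorescence (30 min reagent step) in the same wells. Cells were VM7Luc4E2 with endogenous ER-alpha and ERE-driven luciferase, treated 22 hr at 37C alongside 0.1 nM 17beta-estradiol final.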

[12] = qHTS assay to identify small molecule antagonists of the androgen receptor (AR) signaling pathway using the MDA cell line in the presence of 0.5 nM R1881 - cell viability counter screen (AID 1259242); further: nearly all actives have a fitted effect of over 45% in size
Summary of the method: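 Live-cell protease activity was measured by CellTiter-Fluor fluorescence after 30 min. Before that, MDA-kb2 MMTV-luciferase cells had 16 hr at 37C without CO2, exposed to test compounds and 0.5 nM R1881 final.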

[13] = qHTS assay to identify small molecule HDAC inhibitors (AID 1259364); further: top concentration of the series differs between compounds; nearly all actives have a fitted effect of over 45% in size
Summary of the method: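 Luminescence read after 30 min room-temperature HDAC-Glo incubation measures cellular class I/II HDAC activity. Compounds were applied for 2 hr at 37 C to HCT-116 wild-type cells seeded the day before.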

[14] = qHTS assay to identify small molecule HDAC inhibitors - cell viability counter screen (AID 1259365)
Summary of the method: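 CellTiter-Glo luminescence (30 min, room temperature) reported viability after a 2 h compound exposure at 37 C. Cells: wild-type HCT-116, 1,500 per well, seeded the night before.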

[15] = qHTS assay to identify small molecule antagonists of the sonic hedgehog signaling (Shh) pathway - cell viability counter screen (AID 1259367); further: nearly all actives have a fitted effect of over 55% in size; further: potency means the concentration at half of the fitted maximal effect
Summary of the method: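 Viability was read by CellTiter-Fluor fluorescence in the same wells, reagent added 23 hr into compound treatment and incubated 1 hr at 37C. The 3T3 Gli1-Luc reporter cells (2,000/well) received conditioned medium after compound and ran 24 hr.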

[16] = qHTS assay to identify small molecule agonists of the sonic hedgehog signaling (Shh) pathway (AID 1259368; calls by dose curve;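 further: NIH/3T3-derived 3T3Gli1-Luc cells carrying a stable Gli1-driven firefly luciferase reporter; series mostly up to about 92 µM; nearly all actives have a fitted effect of over 15% in size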)
Summary of the method: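 Luminescence was read after 30 min at room temperature with luciferase reagent. Before that, 3T3Gli1-Luc cells (NIH/3T3 clone, stable Gli1-Luc reporter; 2,000/well) were exposed to compounds for 24 hr at 37C, 5% CO2, compounds being added 4 hr post-plating.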

[17] = target: Estrogen receptor (Homo sapiens) (UniProt P03372); assay: qHTS assay to identify small molecule antagonists of the estrogen receptor alpha (ER-alpha) signaling pathway using the BG1 cell line in the presence of 0.1 nM 17-beta-estradiol (AID 1259244); further: nearly all actives have a fitted effect of over 50% in size
Chain of Estrogen receptor (Homo sapiens) (P03372 whole entry, looked up): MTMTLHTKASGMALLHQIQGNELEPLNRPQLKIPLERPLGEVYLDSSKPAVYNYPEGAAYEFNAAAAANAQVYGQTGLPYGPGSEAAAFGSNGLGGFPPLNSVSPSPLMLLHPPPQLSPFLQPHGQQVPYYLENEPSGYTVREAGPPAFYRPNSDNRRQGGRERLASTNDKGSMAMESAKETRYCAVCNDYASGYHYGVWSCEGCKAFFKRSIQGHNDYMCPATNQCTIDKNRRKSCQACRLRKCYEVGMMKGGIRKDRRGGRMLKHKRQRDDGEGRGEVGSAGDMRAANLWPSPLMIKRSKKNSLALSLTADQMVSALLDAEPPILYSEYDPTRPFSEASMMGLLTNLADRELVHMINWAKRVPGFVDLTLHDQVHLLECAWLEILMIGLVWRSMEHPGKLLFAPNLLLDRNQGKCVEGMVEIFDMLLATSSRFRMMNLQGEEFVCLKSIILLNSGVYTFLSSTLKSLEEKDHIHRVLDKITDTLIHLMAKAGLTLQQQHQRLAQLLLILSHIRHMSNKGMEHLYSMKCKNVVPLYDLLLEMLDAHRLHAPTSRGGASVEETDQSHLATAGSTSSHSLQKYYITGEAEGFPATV
Summary of the method: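 Luciferase luminescence (ONE-Glo, 30 min at room temperature) was read after 22 hr at 37C exposure to compounds plus 17beta-estradiol at 0.1 nM final. Cells were VM7Luc4E2 with endogenous ER-alpha and an ERE-driven luciferase, pre-cultured 5 days in hormone-depleted medium.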

[18] = qHTS assay to identify small molecule phospholipidosis (PLD) inducers (AID 1259344; active means well fitted curve in the direction sought with a large enough effect; an effect the other way counts as inactive or inconclusive)
Summary of the method: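 Phospholipid accumulation was scored by imaging: fixed, Hoechst-counterstained HepG2 cells stained with LipidTOX Red after 24 h compound exposure at 37 C. Read-outs were pit count and pit intensity per well or per cell, with amiodarone and DMSO controls.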

[19] = qHTS assay to identify small molecule agonists of the sonic hedgehog signaling (Shh) pathway - cell viability counter screen (AID 1259366); further: nearly all actives have a fitted effect of over 50% in size
Summary of the method: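 Cytotoxicity counter screen: CellTiter-Fluor reagent added after 23 h compound exposure, then 1 h at 37C and fluorescence read. Cells were 3T3 Gli1-Luc, seeded 2,000 per well and dosed 4 h post-plating.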

[20] = target: Androgen receptor (Homo sapiens) (UniProt P10275); assay: qHTS assay to identify small molecule antagonists of the androgen receptor (AR) signaling pathway using the MDA cell line in the presence of 0.5 nM R1881 (AID 1259243); further: nearly all actives have a fitted effect of over 50% in size
Chain of Androgen receptor (Homo sapiens) (P10275 whole entry, looked up): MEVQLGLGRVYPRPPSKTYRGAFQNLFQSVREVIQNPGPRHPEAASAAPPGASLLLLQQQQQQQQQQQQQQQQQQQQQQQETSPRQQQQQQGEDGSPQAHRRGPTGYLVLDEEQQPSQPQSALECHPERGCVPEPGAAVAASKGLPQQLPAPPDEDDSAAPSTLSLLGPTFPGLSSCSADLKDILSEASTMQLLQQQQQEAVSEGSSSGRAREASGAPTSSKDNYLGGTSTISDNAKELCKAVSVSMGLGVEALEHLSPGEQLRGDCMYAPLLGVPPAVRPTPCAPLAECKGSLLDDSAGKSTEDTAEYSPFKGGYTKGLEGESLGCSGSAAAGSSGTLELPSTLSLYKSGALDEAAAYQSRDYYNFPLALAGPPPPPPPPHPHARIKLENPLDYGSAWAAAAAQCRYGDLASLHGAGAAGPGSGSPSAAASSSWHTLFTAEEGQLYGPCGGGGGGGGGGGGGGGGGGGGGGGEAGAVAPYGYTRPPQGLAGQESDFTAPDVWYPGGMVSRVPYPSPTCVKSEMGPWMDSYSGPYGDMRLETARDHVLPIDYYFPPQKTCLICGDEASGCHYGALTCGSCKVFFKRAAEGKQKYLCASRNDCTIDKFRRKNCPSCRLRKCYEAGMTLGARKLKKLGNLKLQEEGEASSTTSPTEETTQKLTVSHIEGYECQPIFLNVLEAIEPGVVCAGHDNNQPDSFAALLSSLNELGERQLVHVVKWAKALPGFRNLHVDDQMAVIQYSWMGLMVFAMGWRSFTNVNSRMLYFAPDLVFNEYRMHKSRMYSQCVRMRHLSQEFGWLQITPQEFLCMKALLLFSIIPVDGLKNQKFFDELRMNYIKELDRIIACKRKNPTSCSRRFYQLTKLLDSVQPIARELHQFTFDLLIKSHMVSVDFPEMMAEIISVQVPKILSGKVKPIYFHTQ
Summary of the method: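 Luminescent reporter readout (ONE-Glo, 30 min, room temperature) after 16 hr co-treatment of MDA-kb2 cells with test compounds and 0.5 nM R1881 final, at 37C without CO2. The MMTV-driven luciferase responds to both AR and GR.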

Measured: Potency

C1OCOCO1
not listed: [17] | [18] | [19] | [20]
inactive: all other assays above

CC(C)(C)c1nnc(NS(=O)(=O)c2ccccc2)s1
not listed: [10] | [20]
inactive: all other assays above

CC(=O)c1ccccc1O
not listed: [9] | [13] | [18] | [19] | [20]
inactive: all other assays above

NS(=O)(=O)c1cc(C(=O)O)cc(N2CCCC2)c1Oc1ccccc1
not listed: [9] | [13] | [20]
inactive: all other assays above

CCC(C)C1CCCCC1=O (stereo unspecified)
not listed: [10] | [18] | [20]
inactive: all other assays above

O=C(c1ccccc1)C1CCCCC1
active: [1] 24.5 µM | [3] 49 µM
not listed: [10] | [15] | [16] | [18]
inactive: all other assays above

CC(C[N+](C)(C)C)OC(N)=O (stereo unspecified)
not listed: [10] | [20]
inactive: all other assays above

COC(=O)CCSCCC(=O)OC
not listed: [16] | [17] | [18] | [20]
inactive: all other assays above

CCCCCCCCCCCC
not listed: [9] | [10] | [15] | [17] | [18] | [20]
inactive: all other assays above

NS(=O)(=O)c1ccccc1Cl
not listed: [16] | [17] | [18] | [19] | [20]
inactive: all other assays above

N=c1nc(N2CCCCC2)cc(N)n1O
not listed: [10] | [16] | [20]
inactive: all other assays above

N[C@H]1CN(c2c(F)cc3c(=O)c(C(=O)O)cn(C4C[C@H]4F)c3c2Cl)CC12CC2 (stereo partly specified)
not listed: [6] | [13] | [16] | [20]
inactive: all other assays above

CCOC(=O)C(=O)OCC
not listed: [8] | [18] | [20]
inactive: all other assays above

O=c1n(CCO)c(=O)n(CCO)c(=O)n1CCO
inactive and 54.5 µM (active): [15]
inactive and 43.6 µM (active): [2] | [4]
inactive and 38.9 µM (active): [1] | [3] | [10]
not listed: [8] | [16] | [18] | [20]
inactive: all other assays above

FC1(F)C(F)(F)C(F)(F)C2(F)C(F)(F)C(F)(F)C(F)(F)C(F)(F)C2(F)C1(F)F (stereo unspecified)
not listed: [8] | [10]
inactive: all other assays above
